Screens (PubChem BioAssay)
G9a block: G9a (human) methyltransferase inhibition. AID 504332. Potency, µM (titrated, usually from 102 µM), hits mostly inhibitors. G9a H3K9 monomethylation, AlphaScreen, 2 h. 350,000 tested, 8.8% active; note: nearly all actives have a fitted effect of over 75% in size
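Quantitative HTS format: methyltransferase activity on a biotin-tagged H3K9 peptide is measured by AlphaScreen, using a rabbit anti-monomethyl-H3K9 antibody with streptavidin donor and anti-IgG acceptor beads. Final levels are 20 nM enzyme, 500 nM peptide, 20 uM SAM; 2 h RT.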
HP1b binding inh: blocks HP1-beta chromodomain binding to methylated histone tails; P83916; AlphaScreen HP1-beta / biotin-H3K9me3 peptide binding; Potency, µM (titrated, usually from 114 µM), usual class: inhibitors; 390,000 tested, 0.56% active; AID 540317; note: nearly all actives have a fitted effect of over 70% in size
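Compound inhibition of the preformed complex between 50 nM HP1-beta and 50 nM biotinylated H3K9me3 peptide was read by AlphaScreen. Buffer was PBS pH 7.4 with 0.01% Tween-20. Incubations ran 30 min at room temperature, with 10 ug/mL donor/acceptor beads.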
TDP1 inh: inhibitors of human tyrosyl-DNA phosphodiesterase TDP1; Q9NUW8; 350,000 tested, 0.28% active; recombinant TDP1, AlphaScreen DNA substrate cleavage; Potency, µM (titrated, usually from 130 µM), hits mostly inhibitors; note: nearly all actives have a fitted effect of over 40% in size
Target sequence (Q9NUW8 whole entry, looked up): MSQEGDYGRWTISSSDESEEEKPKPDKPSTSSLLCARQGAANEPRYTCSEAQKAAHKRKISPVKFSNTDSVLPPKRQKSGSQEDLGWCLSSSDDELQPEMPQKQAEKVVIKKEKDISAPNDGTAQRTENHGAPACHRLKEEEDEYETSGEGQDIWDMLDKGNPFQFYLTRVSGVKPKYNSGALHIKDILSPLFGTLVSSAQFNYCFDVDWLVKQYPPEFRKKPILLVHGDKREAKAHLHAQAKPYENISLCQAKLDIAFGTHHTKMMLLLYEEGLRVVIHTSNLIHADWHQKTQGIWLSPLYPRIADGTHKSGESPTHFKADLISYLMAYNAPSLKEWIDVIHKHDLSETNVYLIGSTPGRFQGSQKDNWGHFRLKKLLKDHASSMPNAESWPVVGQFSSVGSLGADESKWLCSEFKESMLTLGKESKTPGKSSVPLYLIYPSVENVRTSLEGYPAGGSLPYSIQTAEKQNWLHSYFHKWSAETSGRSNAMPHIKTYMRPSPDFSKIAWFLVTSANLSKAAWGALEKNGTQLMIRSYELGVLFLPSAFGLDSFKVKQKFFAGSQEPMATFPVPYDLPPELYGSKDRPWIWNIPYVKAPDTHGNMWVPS
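Steps: enzyme plus compound, 15 min RT; add biotin/phosphotyrosine-FITC oligonucleotide (15 nM final), react 5 min; add donor/acceptor beads (10 ug/ml final), 10 min; read AlphaScreen. Tdp1 at 1 nM final.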
Sfp inh: blocks B. subtilis Sfp PPTase activity; Potency, µM, usual class: inhibitors; Biochemical Sfp PPTase activity, qHTS; 310,000 tested, 3.5% active; Q9F4F7;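 note: the enzyme is Sfp with the accession as filed and its product quenches rhodamine fluorescence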
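Compounds were incubated with enzyme (final 15 nM) for 15 min at room temperature before substrate addition started the reaction. Fluorescence at 525 nm excitation, 598 nm emission was recorded immediately and after 30 minutes.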
BAZ2B inh: inhibitors of human BAZ2B bromodomain; Potency, µM (doses to about 114 µM), usual class: inhibitors; AlphaScreen BAZ2B-H3K14Ac peptide displacement; 360,000 tested, 4.4% active; AID 504333; Q9UIF8; note: nearly all actives have a fitted effect of over 60% in size
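Protein-peptide AlphaScreen: BAZ2B 50 nM, b-H3K14Ac 50 nM, 1x PBS pH 7.4 + 0.01% Tween-20. Preincubation 30 min RT; cpd 30 min RT (top 110 uM); beads 20 min RT, light-protected.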
JMJD2A Tudor: JMJD2A Tudor domain (human) inhibition. O75164. AlphaScreen JMJD2A-Tudor / H3K4me3 peptide binding. Potency, µM (doses to about 114 µM), most hits filed as inhibitors. 390,000 tested, 4.4% active; note: nearly all actives have a fitted effect of over 50% in size
A number is an active result; ! = repeats disagree; [ ] = remark or other dose. In the library only some 12% were active in any assay of this set; here they are far more common. Calls come from the whole dose curve; as a rule, active = well fitted curve in the direction sought with a large enough effect; inconclusive = small, poorly fitted or top-dose-only effect, or another doubt; inactive = no such curve, though single readings can be large; an effect the other way counts as inactive or inconclusive.

Screening CSc1ccc(C2NN=C(c3ccccc3)S2)cc1 (stereo not drawn) returned HP1b binding inh inactive and JMJD2A Tudor inactive.
COc1ccc2c(c1)[nH]c1c(=O)n(/N=C/c3ccc(OC)c(COc4ccccn4)c3)cnc12 was read as G9a block inactive, HP1b binding inh inactive, TDP1 inh inactive, Sfp inh inactive, BAZ2B inh inactive and JMJD2A Tudor 79.4µM.
For O=[N+]([O-])c1c(Nc2ccccn2)cc(Cl)c2nonc12 the results were G9a block 0.71µM, HP1b binding inh inconclusive, TDP1 inh inactive, Sfp inh 7.9µM, BAZ2B inh inconclusive and JMJD2A Tudor inconclusive.
For Cc1cc2ccccc2cc1CN1CCOCC1 the results were G9a block inactive, HP1b binding inh inactive, TDP1 inh inactive, Sfp inh inactive and JMJD2A Tudor inactive.
For O=C(O)c1ccc(-c2cccc([N+](=O)[O-])c2)o1 the results were G9a block inactive, HP1b binding inh inactive, Sfp inh 50µM, BAZ2B inh inconclusive and JMJD2A Tudor inactive[11.4 µM].
`COc1cccc(/C=C2\SC(=S)NC2=O)c1OS(=O)(=O)c1ccc(NC(C)=O)cc1` gave G9a block inactive, HP1b binding inh inactive, TDP1 inh inactive, Sfp inh inactive, BAZ2B inh inconclusive and JMJD2A Tudor inactive.
Screening O=C(C1CCCO1)N1CCN(S(=O)(=O)c2ccccc2)CC1 (stereo not drawn) returned G9a block inconclusive, HP1b binding inh inactive, TDP1 inh inactive, Sfp inh inactive, BAZ2B inh inactive and JMJD2A Tudor inactive.
COc1ccccc1NC(C)C(=O)N/N=C/c1ccccc1OCc1cccc(Br)c1 (stereo not drawn) was read as G9a block 50µM, HP1b binding inh inactive, TDP1 inh inactive, Sfp inh inactive, BAZ2B inh inactive and JMJD2A Tudor inconclusive.
For COc1cccc(Cn2c(=O)c(CCc3ccccc3)nc3cncnc32)c1 the results were G9a block inactive[0.501 µM] and Sfp inh inactive.
CCCC(=O)Nc1ccc(N2CCN(C(=O)CCC)CC2)cc1 was read as G9a block 50µM, HP1b binding inh inactive, TDP1 inh inactive, Sfp inh inactive, BAZ2B inh inactive and JMJD2A Tudor inactive.
Screening CCOC(=O)/C=C/CCCC=O returned TDP1 inh inactive and Sfp inh inactive.
For CC1CCCN(C(=S)Nc2ccc(Nc3ccccc3)cc2)C1 (stereo not drawn) the results were G9a block 39.8µM, HP1b binding inh inconclusive, TDP1 inh inactive, Sfp inh inconclusive, BAZ2B inh inactive and JMJD2A Tudor inconclusive.
`COc1cc(OC)cc(C(=O)NCC(=O)OCC(=O)c2ccc3c(c2)-c2ccccc2C3)c1` gave G9a block 35.5µM, HP1b binding inh inactive, TDP1 inh inactive, Sfp inh inactive, BAZ2B inh inactive and JMJD2A Tudor inactive.
`Cn1c(=O)[nH]c(=O)c2c1nc(N1CCN(c3cccc(Cl)c3)CC1)n2CCCc1ccccc1` gave G9a block 18µM, TDP1 inh inactive, Sfp inh inactive and BAZ2B inh inactive.
For Cc1ccc(Cl)cc1NC(=O)CSc1ccc(C(=O)O)cn1 the results were G9a block inactive, HP1b binding inh inactive, TDP1 inh inactive, BAZ2B inh inactive and JMJD2A Tudor inactive.
For Cc1cccc(CN2CCN(C(c3ccccc3)c3ccc(Cl)cc3)CC2)c1 (stereo not drawn) the results were G9a block inconclusive, HP1b binding inh inactive, TDP1 inh inactive, Sfp inh inactive, BAZ2B inh 50µM and JMJD2A Tudor 79µM.
Screening COc1ccccc1CN1CCCC2(CCN(C(=O)c3ccncc3)CC2)C1 returned G9a block inactive[12.7 µM] and Sfp inh inactive.
CCOC(=O)C(=O)N1CCN(c2cc3c(cc2[N+](=O)[O-])n(C)c(=O)n3C)CC1 was read as G9a block inactive, HP1b binding inh inactive, TDP1 inh inactive, Sfp inh inactive, BAZ2B inh 50µM and JMJD2A Tudor inactive.
CC1CCN(S(=O)(=O)c2ccc(NC(=O)Cc3ccc(S(=O)(=O)N4CCOCC4)s3)cc2)CC1 was read as G9a block inactive[0.501 µM], HP1b binding inh inactive, TDP1 inh inactive, BAZ2B inh inactive and JMJD2A Tudor inactive.
Cc1cc(C)n(-c2ccc(C(=O)OC(C)C(=O)Nc3ccc(C(N)=O)cc3)cc2)n1 (stereo not drawn) was read as G9a block 79.4µM, HP1b binding inh inactive, TDP1 inh inactive, BAZ2B inh inactive and JMJD2A Tudor inactive.
CC(=O)Nc1cc(C(=O)NCc2ccccc2Cl)ccc1Sc1ccc(F)cc1 was read as G9a block inactive, HP1b binding inh inactive, TDP1 inh inactive, BAZ2B inh inactive and JMJD2A Tudor inactive.
COc1ccc(-c2cc(C)no2)cc1S(=O)(=O)NCC1CCN(Cc2cc(C)ccc2C)CC1 was read as G9a block inactive, HP1b binding inh inactive, TDP1 inh inactive, Sfp inh inactive, BAZ2B inh inactive and JMJD2A Tudor inactive.
For CCOC(=O)C1(CC2CCCCO2)CCN(Cc2ccccc2-c2ccco2)CC1 (stereo not drawn) the results were HP1b binding inh inactive, TDP1 inh inactive, Sfp inh inactive, BAZ2B inh inconclusive and JMJD2A Tudor inactive.
`COc1cccc(/C=C2\SC(=S)N(CCCC(=O)N3CCCC3)C2=O)c1` gave G9a block 40µM, HP1b binding inh inconclusive, TDP1 inh inactive, Sfp inh inactive, BAZ2B inh 32µM and JMJD2A Tudor 45µM.
`CCNc1ccc(S(=O)(=O)N(C)C)cc1NCC(=O)Nc1ccccc1F` gave G9a block inconclusive, HP1b binding inh inactive, TDP1 inh inactive, Sfp inh inactive, BAZ2B inh inactive and JMJD2A Tudor inactive.
Clc1ccc2nc(CN3CCCCCC3)cn2c1 was read as G9a block inactive[0.0925 µM], HP1b binding inh inactive, TDP1 inh inactive, Sfp inh inactive, BAZ2B inh inconclusive and JMJD2A Tudor 89µM.
Screening Cc1ccc(S(=O)(=O)N(C#N)c2nc(C)cc(C)n2)cc1 returned G9a block 45µM, HP1b binding inh inactive, Sfp inh inactive, BAZ2B inh inconclusive and JMJD2A Tudor inactive.
Screening CCOc1cc(S(=O)(=O)n2ccnc2C(C)C)ccc1Cl returned G9a block inactive, HP1b binding inh inactive, TDP1 inh inactive, BAZ2B inh inactive and JMJD2A Tudor inactive.
For CCN(CC)C(=O)CSc1nc2ccccc2c(=O)n1-c1cccc(OC)c1 the results were G9a block inactive, HP1b binding inh inactive, TDP1 inh inactive, Sfp inh inactive, BAZ2B inh inactive and JMJD2A Tudor inactive.
CC(C)c1ccc(S(=O)(=O)c2ccc(NN)cc2)cc1 was read as G9a block 10µM, HP1b binding inh inactive, TDP1 inh inactive, Sfp inh inactive, BAZ2B inh inactive and JMJD2A Tudor inactive.
For Cc1ccc(NC(=O)CNc2cc(S(=O)(=O)N3CCOCC3)ccc2NCC2CCCO2)cc1F (stereo not drawn) the results were G9a block 45µM, HP1b binding inh inactive, TDP1 inh inactive, Sfp inh inactive, BAZ2B inh inconclusive and JMJD2A Tudor inconclusive.
Screening CCN1CCN(c2ccc(S(=O)(=O)N3CCCCC3)cc2NC(=O)CC(C)c2ccccc2)CC1 (stereo not drawn) returned G9a block 50.1µM, HP1b binding inh inactive, TDP1 inh inactive, BAZ2B inh inactive and JMJD2A Tudor inactive.
